From PubChem
An excerpt weighted towards active compounds, which were near 2.1% of everything screened.
TDP-43 yeast inh: inhibitors of TDP-43 toxicity in yeast | 1.8% of 410,000 active | Potency, µM (doses to about 46.1 µM), inactives show top-dose growth rescue (activation), actives largely listed as activators | AID 652104 | TDP-43 expressing yeast growth rescue, BacTiter-Glo, 24 h; note: % of control where 0% means no effect; nearly all actives have a fitted effect of over 50% in size
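Readout is BacTiter-Glo luminescence of cell growth, so inhibitors register as activators. TDP-43-expressing yeast at OD600=0.02 in galactose medium, after raffinose pregrowth to mid-log, were incubated with compound for 24 hr at 30 deg C.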
Abeta yeast res: A-beta toxicity reversal in yeast; 0.063% of 410,000 active; yeast expressing A-beta42, growth rescue, OD600, 48 h; response scale: 0% DMSO, 100% iron-clioquinol control; Potency, µM (doses to about 46.1 µM), usual class: activators; note: nearly all actives have a fitted effect of over 55% in size
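Yeast A-beta toxicity model in growth medium with pinned compounds, 48 h at 30 C; growth read as absorbance at 600 nm. Normalized to FeCl3/clioquinol equimolar mix (positive) and DMSO (negative).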
FUS yeast rescue: FUS proteinopathy suppression in yeast | S. cerevisiae FUS-expressing, growth rescue, OD600, 24 h | 0.24% of 390,000 active | AID 1347120 | Potency, µM (titrated, usually from 76.6 µM), most hits filed as activators;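 note: plate controls were DMSO vehicle for no effect and reference control for full effect; nearly all actives have a fitted effect of over 55% in size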
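Cultures pregrown in 2.5% raffinose medium are shifted to minimal medium containing 2% galactose to express toxic FUS. Compounds are tested at several concentrations. After 24hr at 30C, growth is quantified at 600 nm absorbance.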
aSyn rescue: inhibitors of alpha-synuclein toxicity in yeast; AID 652106; Yeast expressing alpha-synuclein, growth rescue, BacTiter-Glo, 24 h; 0.14% of 370,000 active; Potency, µM (highest dose often 46.1 µM), for the others: at the top dose growth rescue (activation), hits mostly activators; note: % of control where 0% means no effect; nearly all actives have a fitted effect of over 65% in size
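Screening used galactose-induced yeast with toxic alpha-synuclein levels, exposed to compound for 24 hr at 30 deg C. Cell growth, read with BacTiter-Glo luminescence, gave the measured signal.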
An asterisk follows results filed as active; i = inactive; u = inconclusive; x = not tested or not shown; [ ] = remark or other dose. Calls come from the whole dose curve; as a rule, active = well fitted curve in the direction sought with a large enough effect; inconclusive = small, poorly fitted or top-dose-only effect, or another doubt; inactive = no such curve, though single readings can be large; an effect the other way counts as inactive or inconclusive. Potency is the fitted concentration of half-maximal effect.

SMILES	TDP-43 yeast inh	Abeta yeast res	FUS yeast rescue	aSyn rescue
Cc1ccc(C(=O)Nc2ccccc2)cc1S(=O)(=O)Nc1ccccc1	1%	i	i	x
Cc1ccc(NC(=O)CC2COc3ccccc3O2)cc1 (stereo unspecified)	0%	i	i	3%
CCc1cc2ccc(C)cc2nc1SCC(=O)N1CCN(C(=O)c2ccco2)CC1	14µM*	i	x	4%
Cc1nn(C)c(C(=O)NC2C3CC4CC(C3)CC2C4)c1Cl (stereo unspecified)	10µM*	i	i	7%
O=C(CSCc1ccccc1Cl)N1CCN(c2ccc(F)cc2)CC1	14µM*	i	i	x
CCCN1CNc2c(c(=O)[nH]c(=S)n2CCc2c(OC)cccc2OC)C1	x	x	x	-3%
COC(=O)c1ccc(OCC2c3cc(OC)c(OC)cc3CCN2C(=O)c2ccccc2C)cc1 (stereo unspecified)	u	i	u	3%
COc1ccc(-c2ccc(NS(=O)(=O)c3ccc(OC)c(OC)c3)cc2)nn1	1%	i	i	x
O=C(O)c1ccc(NCc2ccc(Br)cc2)cc1	3.5µM*	i	i	3%
Cc1ccc(Nc2ncc(C(=O)NCCCN3CCN(C)CC3)c3ccccc23)cc1Cl	x	i	i	-3%
N#C/C(=C\c1ccccc1)C(=O)NC1CC1	u	u	i	9%
Cc1cccc(Cl)c1NC(=O)N1CCCN(c2nc3ccc(Cl)cc3s2)CC1	20µM*	u	i	5%
COCc1cccc(C2=CC(=O)C[C@H](c3ccc(OC)cc3)C2)c1	14µM*	i	i	5%
Cn1c(SCC(=O)Nc2ccc(Cl)cc2F)nnc1-c1ccco1	22%	i	i	2.8µM*
C(=C\c1ccnc2ccccc12)/c1ccc(N2CCN(c3ccc(/C=C/c4ccnc5ccccc45)cc3)CC2)cc1	x	x	x	-11%
O=C(c1cccc(C(F)(F)F)c1)N1CC[C@H]2[C@H](CCCN2Cc2ccc(F)cc2)C1	x	x	i	x
Clc1nc(NCc2cccs2)c2[nH]cnc2n1	x	x	x	-16%
COc1ccc(OC)c(Nc2nc(-c3sc(C)nc3C)cs2)c1	22µM*	i	i	8%
Cc1ccc(OCC(=O)Nc2ccc(C)c(S(=O)(=O)N3CCCCC3)c2)c([N+](=O)[O-])n1	14µM*	i	i	1%
Cc1cccc(N2CC(C(=O)Nc3nnc(SCc4ccccn4)s3)CC2=O)c1 (stereo unspecified)	-1%	i	18µM*	3%
Cc1ccc(-c2nc(C(=O)NCC3CCCO3)cc3c2[nH]c2ccccc23)cc1 (stereo unspecified)	25µM*	i	i	u
CC(C)(C)C(=O)C(Cc1ccccc1)n1cncn1 (stereo unspecified)	u	i	i	u
O=C(c1ccc(S(=O)(=O)Cc2cc(F)ccc2F)c([N+](=O)[O-])c1)N1CCOCC1	20µM*	i	i	7%
O=C1C=C(c2ccc3c(c2)OCCO3)C[C@@H](c2ccc(F)cc2)C1	22µM*	u	i	0%
COc1ccc([C@H]2CC(=O)C=C(c3ccc4[nH]ccc4c3)C2)cc1OC	22µM*	i	u	2%
SMILES	TDP-43 yeast inh	Abeta yeast res	FUS yeast rescue	aSyn rescue
COc1ccc2c(c1)CC(C(=O)Nc1c(C)cc(C)cc1C)CO2 (stereo unspecified)	4%[9.22 µM]	i	i	x
CCOc1ccccc1C(=O)N1CCC(n2nnc3cc(C(F)(F)F)ccc32)CC1	u	i	i	9%
O=C(/C=C/c1ccc(O)c(O)c1)OC(Cc1ccc(O)c(O)c1)C(=O)O (stereo unspecified)	-4%	i	i	2%
C=CCN(C)C(C#CCCCC)c1ccccc1 (stereo unspecified)	x	x	i	x
O=C(CSc1nc2c([nH]c3ccccc32)c(=O)n1-c1ccc(F)cc1)NCc1ccc(F)cc1	25%	i	i	0%
Cc1ccc2nc(-c3ccc(C)c(NC(=O)COc4ccccc4Cl)c3)oc2c1	x	x	x	-5%
Cn1c(=O)c2cc(C(=O)NC3CCCCCC3)sc2c2ccccc21	1%	i	i	x
CCCOc1ccc(CNC(=O)c2ccc3c(c2)N(Cc2ccccc2)CCS3)cc1	-9%	i	i	x
Cc1ccc(C)c(OCCn2c(C3CC(=O)N(Cc4ccc(F)cc4)C3)nc3ccccc32)c1 (stereo unspecified)	35µM*	i	u	x
COc1ccc(OC)c(S(=O)(=O)N2CCCCC2C(=O)N2CCN(Cc3ccc(F)cc3)CC2)c1 (stereo unspecified)	x	x	i	x
N/C(=N\OC(=O)c1ccc(Cl)c(Cl)c1)c1cccnc1	6.3µM*	i	i	1%
COc1ccc(-c2cc3nc(NCC4CCCCC4)n(C)c(=O)c3s2)cc1OC	20µM*	22µM*	i	30%
N#CC(C#N)=C1C=CC=CN1/C(=C\c1ccccc1Cl)C(=O)c1ccccc1	u	i	x	-38%
Cc1ccccc1NC(=O)c1cc(=O)c2ccccc2o1	13µM*	i	i	-10%
COc1ccc(C2SCCN2C(=S)Nc2ccc(Cl)cc2)cc1 (stereo unspecified)	1%	i	x	-13%
CCCCCc1cc[n+](CC(=O)c2ccccc2)cc1	x	x	x	5%
O=C(Nc1cccc(Nc2ccccc2)c1)c1cnn2c1NC(=C1CC1)C=C2C(F)F	x	x	x	6%
Cn1cnnc1SC/C(O)=C(\C#N)c1nc2ccccc2[nH]1	2%	i	i	8%
COC(=O)[C@]12C[C@H](CC(=O)NCc3ccc(OC)c(OC)c3)C(=O)N(Cc3cccc4ccccc34)C1=C[C@H](C1CCCC1)O[C@@H]2C	x	x	13µM*	x
COc1ccc(-c2cn[nH]c2-c2ccc(OC)cc2O)cc1	25µM*	u	i	22µM*
CCn1cc(S(=O)(=O)c2ccc(C)cc2)c(=O)c2cc(OC)ccc21	0%	i	i	-6%
S=C1NCCc2ccc(Cl)cc2C1c1ccccc1 (stereo unspecified)	14µM*	i	i	u
CC(C)c1ccc2oc(=O)cc(CN3CCN(c4ccc(F)cc4)CC3)c2c1	14µM*	i	i	7%
COc1cc(/C=C/C(=O)c2ccccc2)cc(OC)c1OC	x	x	i	x
